In PubChem BioAssay (NCI) one finds growth data, which are given here for eight compounds.

Common to all, as to experiment: NCI-60 one-dose screen, 48 h (100 = growth as untreated, 0 = no growth, -100 = all killed)
Holding throughout (details): 10 µM unless noted

Test [1] deals with DU-145 prostate.
Test [2] deals with K-562 leukemia.
Test [3] relates to MALME-3M melanoma.
Test [4] concerns MDA-MB-231 breast.
Test [5] relates to RXF 393 renal.
Test [6] has as its system SF-268 CNS.
Test [7] deals with SF-295 CNS.
Test [8] deals with SF-539 CNS.
The test system of test [9] is UACC-257 melanoma.
Test [10] has as its system M14 melanoma.
In test [11] the test system is HCT-15 colon.
For test [12], the system named is HT29 colon.
Test [13] deals with SNB-75 CNS.
Test [14] relates to SNB-19 CNS.
Test [15] has as its system U251 CNS.
Test [16] deals with PC-3 prostate.
Test [17] relates to SK-MEL-5 melanoma.
Test [18] relates to UACC-62 melanoma.
In test [19] the test system is LOX IMVI melanoma.
For test [20], the system named is SK-MEL-28 melanoma.

The structures appear in SMILES notation. About 83,000 compounds went through this panel and 20% of them were active in at least one assay; those are over-represented in the sample as a whole.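 For each line, cells grew in 96-well plates with the test compound present at a single concentration for 48 hours.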 Unmarked numbers belong to inactive results. The source made the active and inactive calls. The calls were made as follows: active = growth percent below 10; inactive = the rest.

Consider `CN(C)c1ccc(C2(Cl)c3ccccc3N(C)c3ccccc32)cc1`, for which the growth in test [1] is 50.5%; in [2], 51%; in [3], 48.5%; in test [4] it was 69.1%; in [5], 74%; in test [6] it was 18.2%. Further, the growth in [7] was 66.3%; in [8], 86.9%; in test [9], 54.4%; in test [10], 53.4%; in [11] it was 64.5%; in [12], 12.1%. Also, the growth in test [13] is 71.2%; in test [14], 45.5%; in test [15] it was 1.47% (active); in test [16], 7.45% (active); in test [17], 79.9%; in [18], 35.2%. The results for the growth in [19] and in test [20] were 27.6% and 52.4%, respectively.

For `COc1ccc(Nc2nc(N)nc3c(=O)[nH]ccc23)cc1`, the growth in [1] is 114%; in test [2] it was 69%; in test [3], 150%; in [4], 110%; in [5] it was 133%; in test [6], 106%. Moreover, the growth in test [7] is 106%; in test [8], 104%; in test [9] it was 131%; in [10], 108%; in test [11], 109%; in [12], 103%. Moreover, the growth in test [13] was 107%; in test [14], 101%; in test [15], 115%; in [16], 81.5%; in [17], 111%; in test [18] it was 111%. The growth was 102% in test [19] and 124% in test [20].

Regarding `O=C(/C=C/c1ccc(F)cc1)N1CCN(C(=O)/C=C/c2ccc(C(F)(F)F)cc2)CC1`, the growth in test [1] was 109%; in [2] it was 104%; in test [3], 98.6%; in test [4], 96.8%; in test [5], 120%; in [6] it was 114%. The growth in test [7] is 119%; in test [8], 123%; in test [9] it was 97.3%; in [10] it was 97.4%; in test [11] it was 104%; in test [12] it was 101%. Also, the growth is 119% in test [13]; 103% in test [14]; 107% in test [15]; 117% in test [16]; 98.9% in test [17]; 96.6% in test [18]. The growth in test [19] is 111%; in [20], 106%.

In the case of `CCSCC1CC(O)(c2ccccc2)C(c2ccccc2)C(c2ccc(F)cc2)O1` (stereo not given), the growth in [1] is 3.1% (active); in test [2], 7.77% (active); in test [3], -37.6% (active); in test [4], -8.82% (active); in test [5], -12.4% (active); in [6] it was 1.85% (active). Besides, the growth was -22.4% (active) in [7]; 4.38% (active) in [8]; 4.92% (active) in [9]; -45.8% (active) in test [10]; 3.78% (active) in [11]; -18.7% (active) in test [12]. Also, the growth was -14% (active) in test [13]; 8.78% (active) in [14]; -11.8% (active) in [15]; -21.1% (active) in test [16]; -84.2% (active) in test [17]; -44.4% (active) in [18]. Moreover, the results for the growth in [19] and in [20] were -64.5% (active) and -39.4% (active), respectively.

Take `Cc1csc(N/N=C/c2ccncc2)n1`: the growth was 108% in test [1]; 94.1% in test [2]; 117% in test [3]; 102% in test [4]; 99.5% in test [5]; 114% in [6]. The growth in [7] was 108%; in [8] it was 106%; in [9], 78.1%; in test [10] it was 100%; in test [11], 103%; in test [12], 87.4%. Moreover, the growth in test [13] is 105%; in test [14], 100%; in test [15] it was 83.5%; in test [16] it was 111%; in [17], 100%; in test [18], 93.2%. Besides, the growth is 100% in [19] and 110% in test [20].

`CCOC(=O)C1C(=O)C=C(c2ccccc2)CC1c1sc(N(C)Cc2ccccc2)nc1Cl` (stereo not given): the growth in test [1] was 107%; in test [2], 73%; in test [3], 120%; in [4] it was 82.9%; in test [5], 91.7%; in test [6], 89.6%. Further, the growth in test [7] is 94.4%; in test [8], 105%; in test [9] it was 90.3%; in test [10], 94.7%; in [11] it was 94.3%; in [12] it was 91.2%. Besides, the growth is 89.1% in [13]; 89.7% in test [14]; 92.7% in test [15]; 76.4% in [16]; 92.7% in [17]; 61.4% in test [18]. Further, the growth in [19] is 88.2%; in test [20], 109%.

In the case of `Cc1ccncc1NC=O`, the growth in [1] was 113%; in [2] it was 107%; in [3] it was 105%; in [4] it was 110%; in [5], 111%; in [6], 104%. In addition, the growth is 104% in test [7]; 102% in test [8]; 106% in test [9]; 96.4% in test [10]; 104% in test [11]; 111% in test [12]. Besides, the growth is 103% in [13]; 102% in test [14]; 101% in test [15]; 99% in test [16]; 101% in test [17]; 101% in [18]. Also, the growth is 104% in [19] and 112% in test [20].

`O=C(Nc1cccc(Cl)c1)Nc1ccccc1Cl`: the growth in [1] was 95.8%; in test [2], 61.3%; in test [3], 92%; in test [4], 73.8%; in test [5], 117%; in test [6], 91%. Moreover, the growth in test [7] was 80.7%; in test [8], 104%; in test [9], 86.8%; in test [10] it was 106%; in [11] it was 93.6%; in [12], 80.8%. Further, the growth is 89.4% in test [13]; 102% in [14]; 87.3% in [15]; 57.1% in test [16]; 102% in test [17]; 63.7% in test [18]. Besides, the growth was 89.1% in test [19] and 95.4% in test [20].
